According to PubChem BioAssay AID1347046 (National Center for Advancing Translational Sciences (NCATS), 2019):
About 940 (67%) of roughly 1,400 compounds were called active. Roughly 27% stayed inconclusive and do not appear here. Calls follow the shape of the full dose curve. So high a share suggests a set chosen from earlier hits. Only a sample is shown.

What follows are molecules tested against Atrial natriuretic peptide receptor 2 (Homo sapiens) (UniProt P20594) (assay: Natriuretic polypeptide receptor (hNpr2) antagonism - Subtype selectivity assay). Settings: HEK293 hNpr2 GloSensor cGMP luminescence, CNP-stimulated.
Experimental: F. Fan, B. F. Binkowski, B. L. Butler, P. F. Stecha, M. K. Lewis, K. V. Wood, Novel genetically encoded biosensors using firefly luciferase. ACS Chem Biol 3, 346-351 (2008).
PROTOCOL TABLE (as described by Inglese J, Shamu CE and Guy RK. 2007) SEQUENCE No. (e.g., 1, 2, 3, etc.); PARAMETER (e.g., Cells, Incubation, Reagent, etc.); VALUE and DESCRIPTION. 1. Cells. Seed 1500 HEK293 cGMP-sensor cells expressing hNpr2 per well in 4uL into Greiner 1536-well white/solid bottom high base, TC plates. 2. Incubation. Incubate plated cells at 37C in 5% CO2, 95% RH overnight. 3. Reagent. Add 1uL per well GloSensor reagent from Promega (2% final concentration) or CO2 independent media vehicle control to respective columns of Greiner 1536-well plates. 4. Incubation. Incubate plated cells at ambient temperature for 2 h., protect from light. 5. Compounds. Library compounds and DMSO vehicle control added at 23nL per well, transferred by Pin Tool. 6. Incubation. Incubate plated cells for 30 min. at ambient temperature, protect from light. 7. Detector. GloSensor baseline pre-read luminescence measured using CCD-based camera (Viewlux). 8. Compound. Add 1uL of hNppC peptide to 1 nM final concentration to stimulate hNpr2 or CO2 independent media as vehicle control. 9. Incubation. Incubate treated cells at ambient temperature for 20 min., protect from light. 10. Detector. GloSensor post-hNppC luminescence measured using CCD-based camera (Viewlux). NOTES (numbers refer to Sequence numbers above) 1. HEK293 cells expressing hNpr2 and GIP/pGS-40F were grown to 85-95% confluence (48-72 h) in T175 culture flasks (CO2 independent media supplemented with 10% FBS, 1% Pen/Strep antibiotics, and 1 ug/mL puromycin). Trypsinize and harvest cells from T175 culture flasks and filter through 40 um cell strainer. Cells counted with Invitrogen Countess (30,000,000 - 50,000,000 cells/flask). Cells diluted to a final concentration of 375 cells/uL in CO2 independent media and a Millipore multidrop used to dispense 1500 cells per well (4uL/well) into 13 1536-well Greiner White/Solid bottom, high base tissue-culture treated (TC) plates and one Aurora 1536-well Black/Clear bottom, low base, TC plate (for visual inspection of cell health throughout the duration of the assay). 2. Cells incubated for 24 h. at 37C in 95% RH incubator with metal lid having gas-exchange holes. 3. Prepare GloSensor Reagent (Promega): Reconstitute GloSensor luciferase substrate by adding 8.2mL Hepes buffer to 250mg substrate, mix well, protect from light and stored at -80C. Prepare a fresh 12% GloSensor solution in CO2 independent supplemented plating media (see above). Mix well and store at ambient temperature, protected from light. 1uL 12% GloSensor Luciferase Reagent added (2% final concentration) to respective columns of 13 x 1536-well Greiner plate with BioRaptr, 1uL CO2 independent plating media added to respective columns as vehicle control with BioRaptr. 4. Cells incubated for 2 h. at ambient temperature, protected from light with metal lid having gas-exchange holes. 5. 23nL of library compounds or DMSO vehicle control transferred to 13 Greiner white/solid bottom high base, TC plates in 11 interplate 1:3 titrations (see Yasgar, A. et al. 2008) with Pintool. 6. Cells incubated for 30-50 min. at ambient temperature protected from light with metal lid having gas-exchange holes. 7. Read cellular baseline GloSensor luminescence in presence of test library compounds on the ViewLux [Exposure = 10 s.; Gain = High; Speed = Slow; and Binning = 2X.] 8. hNppC peptide agonist solution prepared at 1 mM (in H2O) stock concentration. From this a working dilution was prepared at 6 nM in CO2 Independent media. 1uL of 6 nM hNppC agonist (1 nM final concentration) or CO2 Independent media vehicle control dispensed into respective columns of 13 x Greiner 1536-well white/solid bottom, tissue culture plates with BioRaptr. 9. Cells incubated for 20 min. at ambient temperature, protected from light with metal lid having gas-exchange holes. 10. […]
Also: nearly all actives have a fitted effect of over 70% in size.
Potency is read from the fitted curve at half-maximal effect.

Atrial natriuretic peptide receptor 2 (Homo sapiens), sequence (P20594 whole entry, looked up): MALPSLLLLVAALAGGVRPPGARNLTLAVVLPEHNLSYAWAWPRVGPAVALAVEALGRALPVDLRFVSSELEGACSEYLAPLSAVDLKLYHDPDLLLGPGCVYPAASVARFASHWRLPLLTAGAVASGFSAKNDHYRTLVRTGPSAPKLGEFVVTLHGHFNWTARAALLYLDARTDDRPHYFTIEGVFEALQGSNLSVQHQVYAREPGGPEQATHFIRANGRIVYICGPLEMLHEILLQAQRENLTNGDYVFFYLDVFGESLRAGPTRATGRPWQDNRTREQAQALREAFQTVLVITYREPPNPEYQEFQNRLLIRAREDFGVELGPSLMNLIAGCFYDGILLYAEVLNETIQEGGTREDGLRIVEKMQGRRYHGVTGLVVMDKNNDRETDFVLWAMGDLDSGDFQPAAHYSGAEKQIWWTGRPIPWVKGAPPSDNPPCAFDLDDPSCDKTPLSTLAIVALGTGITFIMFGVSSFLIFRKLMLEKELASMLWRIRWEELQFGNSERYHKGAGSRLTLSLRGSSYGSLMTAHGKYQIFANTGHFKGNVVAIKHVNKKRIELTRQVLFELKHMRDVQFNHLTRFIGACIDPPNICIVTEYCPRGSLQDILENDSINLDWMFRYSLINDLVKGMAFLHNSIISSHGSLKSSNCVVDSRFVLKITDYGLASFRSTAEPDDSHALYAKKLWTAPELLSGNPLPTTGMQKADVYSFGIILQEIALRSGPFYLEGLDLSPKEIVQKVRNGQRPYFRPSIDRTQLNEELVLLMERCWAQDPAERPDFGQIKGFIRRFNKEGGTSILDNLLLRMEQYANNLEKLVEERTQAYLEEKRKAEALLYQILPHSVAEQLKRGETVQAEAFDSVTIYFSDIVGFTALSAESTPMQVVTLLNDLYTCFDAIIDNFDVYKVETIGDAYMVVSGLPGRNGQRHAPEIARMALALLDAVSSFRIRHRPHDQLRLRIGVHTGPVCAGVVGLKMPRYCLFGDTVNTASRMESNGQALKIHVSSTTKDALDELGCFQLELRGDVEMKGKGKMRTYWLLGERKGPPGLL

| SMILES | Potency |
| --- | --- |
| COc1cc2c(cc1Oc1cccc(N(C)C)c1)NC(=O)C21CCN(c2cnccn2)CC1 | 19.3 µM (active) |
| CCC(CC)c1cc([C@H]2CN3CC[C@H]2C[C@@H]3CNS(=O)(=O)Cc2ccccc2)nc(-c2ccncc2)n1 | 21.7 µM (active) |
| COc1cc2c(cc1Oc1cccc(N(C)C)c1)NC(=O)C21CCN(CCC(C)C)CC1 | 28 µM (active) |
| COc1cc2c(cc1Oc1cccc(N(C)C)c1)NC(=O)C21CCN(Cc2ccccn2)CC1 | 21.7 µM (active) |
| COc1cc2c(cc1OCc1ccncc1)NC(=O)C21CCN(c2ncc(F)cn2)CC1 | 39.6 µM (active) |
| CCC(CC)c1cc([C@H]2CN3CC[C@H]2C[C@@H]3CNC(=O)NCc2ccccc2)nc(-c2ccncc2)n1 | 12.2 µM (active) |
